Laboratory results from PubChem BioAssay (Tox21).
“And” between values parts separate entries of the source, which are not always exact repeats. Equal values may be shown once. Inconclusive results are not listed. Entries that show only a call come without a potency. Some compounds were tested as several samples or in several runs, with calls that do not always agree. The source made the active and inactive calls. Unless noted, calls follow the shape of the dose curve; as a rule, active = well fitted curve in the direction sought with a large enough effect in the repeat runs; inconclusive = weak or mixed curves; inactive = no such curve, though single readings can be large; an effect the other way counts as inactive or inconclusive.

Legend:
[1] = qHTS assay to identify small molecule antagonists of the sonic hedgehog signaling (Shh) pathway (AID 1259369; calls by dose curve; also: nearly all actives have a fitted effect of over 45% in size; also: potency is read from the fitted curve at half-maximal effect)
Outline: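 Antagonist mode: compound added to 3T3 Gli1-Luc cells followed by conditioned-medium stimulation, 24 h at 37 C, 5% CO2. Inhibition taken as loss of Gli1-driven luciferase luminescence.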

[2] = qHTS assay to identify small molecule agonists of the androgen receptor (AR) signaling pathway in the presence of an antagonist - cell viability counter screen (AID 1259379); also: nearly all actives have a fitted effect of over 25% in size; also: potency is read from the fitted curve at half-maximal effect
Outline: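 Cytotoxicity counter-screen run in the same wells as the nilutamide-challenged (3.0 µM final) AR agonist assay in MDA-kb2 cells. Compounds tested at 15 concentrations for 16 h, 37 °C without CO2; CellTiter-Fluor fluorescence read.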

[3] = molecular target: Androgen receptor (Homo sapiens) (UniProt P10275); test: qHTS assay to identify small molecule agonists of the androgen receptor (AR) signaling pathway in the presence of an antagonist (AID 1259381; calls by dose curve; also: nearly all actives have a fitted effect of over 15% in size)
Sequence of Androgen receptor (Homo sapiens) (P10275 whole entry, looked up): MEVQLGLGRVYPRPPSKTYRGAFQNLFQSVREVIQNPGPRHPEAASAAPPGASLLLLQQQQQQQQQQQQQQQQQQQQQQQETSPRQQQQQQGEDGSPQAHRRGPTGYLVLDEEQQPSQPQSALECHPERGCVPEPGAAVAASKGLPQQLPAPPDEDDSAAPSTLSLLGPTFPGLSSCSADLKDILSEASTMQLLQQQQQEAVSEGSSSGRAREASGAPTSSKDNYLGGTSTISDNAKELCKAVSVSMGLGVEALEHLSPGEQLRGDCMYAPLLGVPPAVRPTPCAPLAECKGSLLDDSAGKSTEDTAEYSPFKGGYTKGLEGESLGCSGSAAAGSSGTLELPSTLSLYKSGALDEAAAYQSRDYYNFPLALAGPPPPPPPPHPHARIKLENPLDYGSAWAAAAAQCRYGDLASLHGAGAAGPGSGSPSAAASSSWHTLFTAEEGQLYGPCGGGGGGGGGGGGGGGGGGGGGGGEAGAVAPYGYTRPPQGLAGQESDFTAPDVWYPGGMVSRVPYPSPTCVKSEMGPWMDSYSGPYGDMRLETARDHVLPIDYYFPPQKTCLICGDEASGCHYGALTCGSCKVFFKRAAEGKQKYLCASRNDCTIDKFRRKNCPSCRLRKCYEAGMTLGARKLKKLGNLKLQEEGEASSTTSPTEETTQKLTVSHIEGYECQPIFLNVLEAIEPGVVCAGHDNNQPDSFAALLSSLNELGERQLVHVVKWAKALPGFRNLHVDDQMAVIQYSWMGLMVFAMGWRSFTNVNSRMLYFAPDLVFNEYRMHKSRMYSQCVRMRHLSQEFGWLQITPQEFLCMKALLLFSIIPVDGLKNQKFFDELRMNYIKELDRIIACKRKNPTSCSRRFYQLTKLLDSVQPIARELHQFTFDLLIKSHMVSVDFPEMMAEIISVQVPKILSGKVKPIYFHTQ
Outline: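 Agonist-mode confirmation run against 3.0 uM final nilutamide: compounds titrated at 15 concentrations onto MDA-kb2 MMTV-luciferase reporter cells. Luminescence measured with ONE-Glo following 16 hr incubation, 37C, 0% CO2.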

[4] = qHTS assay to identify small molecule antagonists of the estrogen receptor beta (ER-beta) signaling pathway - cell viability counter screen (AID 1259382); also: nearly all actives have a fitted effect of over 55% in size; also: potency is read from the fitted curve at half-maximal effect
Outline: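 Cytotoxicity was measured in the same wells by CellTiter-Glo luminescence after 30 min at room temperature. Cells were ER-beta-bla HEK293T in charcoal-stripped serum, given compound together with 1 nM E2 and incubated 16 h at 37C.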

[5] = molecular target: Estrogen receptor (Homo sapiens) (UniProt P03372); test: qHTS assay to identify small molecule agonists of the estrogen receptor alpha (ER-alpha) signaling pathway in the presence of an antagonist (AID 1259383; calls by dose curve; also: top concentration of the series differs between compounds; nearly all actives have a fitted effect of over 15% in size)
Sequence of Estrogen receptor (Homo sapiens) (P03372 whole entry, looked up): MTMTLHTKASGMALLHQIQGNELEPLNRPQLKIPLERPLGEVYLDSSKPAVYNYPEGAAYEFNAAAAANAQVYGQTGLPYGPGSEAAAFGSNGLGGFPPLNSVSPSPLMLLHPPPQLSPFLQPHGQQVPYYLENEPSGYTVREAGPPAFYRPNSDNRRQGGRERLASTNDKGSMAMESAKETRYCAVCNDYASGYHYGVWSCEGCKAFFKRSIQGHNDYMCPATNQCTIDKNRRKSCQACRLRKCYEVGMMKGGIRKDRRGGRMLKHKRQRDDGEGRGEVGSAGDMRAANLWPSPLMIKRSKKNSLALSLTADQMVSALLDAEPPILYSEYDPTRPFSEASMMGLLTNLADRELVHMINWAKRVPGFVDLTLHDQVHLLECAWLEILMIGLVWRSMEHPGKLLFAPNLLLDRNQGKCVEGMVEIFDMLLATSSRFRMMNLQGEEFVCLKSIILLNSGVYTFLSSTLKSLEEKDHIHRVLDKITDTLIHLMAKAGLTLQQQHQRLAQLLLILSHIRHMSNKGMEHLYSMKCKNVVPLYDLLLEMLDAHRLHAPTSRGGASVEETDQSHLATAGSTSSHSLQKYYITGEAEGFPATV
Outline: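 Agonist-mode confirmation run in the presence of 10.0nM (final) ICI-182,780 antagonist. The reporter was ERE-driven luciferase in VM7Luc4E2 cells, grown in charcoal-stripped serum. Cells were exposed to 15-concentration compound series for 22hr, then ONE-Glo luminescence was read.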

[6] = qHTS assay to identify small molecule agonists of the estrogen receptor alpha (ER-alpha) signaling pathway in the presence of an antagonist - cell viability counter screen (AID 1259386); also: series mostly up to about 92 µM; nearly all actives have a fitted effect of over 30% in size
Outline: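 Compounds tested at 15 concentrations for 22 h at 37C alongside 10.0nM (final) ICI-182,780 antagonist, in VM7Luc4E2 cells grown in phenol red-free, charcoal-stripped medium. Viability read by CellTiter-Fluor fluorescence after 1 h reagent incubation.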

[7] = qHTS assay to identify small molecule antagonists of the progesterone receptor (PR) signaling pathway - cell viability counter screen (AID 1346798); also: nearly all actives have a fitted effect of over 50% in size; also: potency is read from the fitted curve at half-maximal effect
Outline: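 PR-UAS-bla HEK293T cells, 3,000/well in 2% charcoal-stripped FBS medium, dosed with compounds plus R5020 agonist and incubated 16 h at 37C. Viability then measured in the same wells by CellTiter-Glo luminescence after 30 min at RT.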

[8] = qHTS assay to identify small molecule antagonists of the TGF-beta/Smad signaling pathway - cell viability counter screen (AID 1346824); also: nearly all actives have a fitted effect of over 50% in size
Outline: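 SBE-bla HEK 293T cells were plated overnight at 37 C, then given compounds in DMSO plus TGF-beta1 (added as 0.25 ng/mL solution) for 5 hr. After the bla read, CellTiter-Glo was added to the same wells and luminescence read after 30 min at room temperature.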

[9] = qHTS assay to identify small molecule agonists of the TGF-beta/Smad signaling pathway - cell viability counter screen (AID 1346829); also: top concentration of the series differs between compounds; nearly all actives have a fitted effect of over 45% in size
Outline: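 Same-well cytotoxicity: CellTiter-Glo added after the 2 hr room-temperature beta-lactamase substrate step, luminescence measured 30 min later; cells had 5 hr of compound at 37 C.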

[10] = qHTS assay to identify small molecule agonists of the TGF-beta/Smad signaling pathway (AID 1346859; active = well fitted activation curve with a large enough effect in the signal ratio in the repeat runs, not every such curve was filed as active; the % refers to the signal ratio; also: series mostly up to about 77 µM)
Outline: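 SBE-bla HEK293T cells plated overnight, then compound exposure for 5 h at 37 C. Beta-lactamase reporter read with LiveBLAzer B/G FRET substrate after 2 h at room temperature, fluorescence at 405 nm excitation, 460/530 nm emission.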

[11] = qHTS assay to identify small molecule agonists or antagonists of the thyroid stimulating hormone receptor (TSHR) signaling pathway - wild type cell line counter screen (AID 1259384; calls by dose curve)
Outline: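 Wild-type HEK293 cells were plated 18 h at 37 C/5% CO2, pin-dosed with compound plus Ro20-1724 medium, held 30 min at room temperature, then given cAMP-d2 and anti-cAMP-cryptate; fluorescence was read after 1 h. Fifteen concentrations, triplicate.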

[12] = molecular target: Progesterone receptor (Homo sapiens) (UniProt P06401); test: qHTS assay to identify small molecule agonists of the progesterone receptor (PR) signaling pathway (AID 1346784; calls by dose curve; also: nearly all actives have a fitted effect of over 30% in size; also: potency is read from the fitted curve at half-maximal effect)
Sequence of Progesterone receptor (Homo sapiens) (P06401 whole entry, looked up): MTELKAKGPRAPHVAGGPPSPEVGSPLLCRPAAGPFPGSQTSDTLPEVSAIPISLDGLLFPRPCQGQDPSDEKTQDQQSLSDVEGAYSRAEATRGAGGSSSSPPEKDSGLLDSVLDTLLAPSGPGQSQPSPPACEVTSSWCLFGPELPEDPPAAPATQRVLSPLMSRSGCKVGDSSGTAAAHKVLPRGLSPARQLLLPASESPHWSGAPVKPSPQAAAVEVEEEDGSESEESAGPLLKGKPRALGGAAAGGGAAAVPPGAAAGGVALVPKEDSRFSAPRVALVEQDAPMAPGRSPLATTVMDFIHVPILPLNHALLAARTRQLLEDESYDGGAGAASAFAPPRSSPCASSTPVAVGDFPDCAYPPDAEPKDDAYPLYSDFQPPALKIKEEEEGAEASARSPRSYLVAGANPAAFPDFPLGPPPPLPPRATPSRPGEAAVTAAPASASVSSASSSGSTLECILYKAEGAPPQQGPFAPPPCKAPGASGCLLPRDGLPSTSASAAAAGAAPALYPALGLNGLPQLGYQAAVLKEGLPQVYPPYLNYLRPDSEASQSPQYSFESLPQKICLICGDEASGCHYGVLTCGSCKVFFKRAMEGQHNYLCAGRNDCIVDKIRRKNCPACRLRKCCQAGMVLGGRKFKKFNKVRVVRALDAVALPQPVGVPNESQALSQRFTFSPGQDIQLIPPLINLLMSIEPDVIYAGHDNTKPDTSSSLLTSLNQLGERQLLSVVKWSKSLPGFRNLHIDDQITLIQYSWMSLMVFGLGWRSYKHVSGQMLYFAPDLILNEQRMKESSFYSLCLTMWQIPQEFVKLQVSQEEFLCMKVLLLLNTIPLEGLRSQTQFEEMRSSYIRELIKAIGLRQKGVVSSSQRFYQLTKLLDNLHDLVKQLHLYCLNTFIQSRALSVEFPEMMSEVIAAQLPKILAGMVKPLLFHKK
Outline: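 PR-UAS-bla HEK 293T cells (beta-lactamase reporter under UAS) in 2% charcoal-stripped FBS, dosed with 23 nL compound after 6 hr, incubated 16hr at 37C. LiveBLAzer B/G FRET substrate added, fluorescence read after 2 hours.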

[13] = qHTS assay to identify small molecule agonists of the estrogen receptor beta (ER-beta) signaling pathway - cell viability counter screen (AID 1259380); also: nearly all actives have a fitted effect of over 30% in size; also: potency is read from the fitted curve at half-maximal effect
Outline: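 Cell viability counter screen: CellTiter-Glo luminescence (30 min, room temperature) measured in the same wells as the beta-lactamase readout, after 16 hr compound exposure at 37C of ER-beta-bla HEK293T cells in 2% charcoal-stripped FBS medium.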

[14] = qHTS assay to identify small molecule agonists of the progesterone receptor (PR) signaling pathway - cell viability counter screen (AID 1346799; calls by dose curve; also: nearly all actives have a fitted effect of over 45% in size; also: potency is read from the fitted curve at half-maximal effect)
Outline: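 Counter screen in the PR-UAS-bla HEK293T wells (2% charcoal-stripped FBS, 16 h compound exposure at 37 C) after the bla read. CellTiter-Glo added, 30 min at room temperature, luminescence read as cell viability.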

[15] = molecular target: Thyrotropin receptor (Homo sapiens) (UniProt P16473); test: qHTS assay to identify small molecule antagonists of the thyroid stimulating hormone receptor (TSHR) signaling pathway (AID 1259385; calls by dose curve; also: nearly all actives have a fitted effect of over 20% in size; also: potency is read from the fitted curve at half-maximal effect)
Sequence of Thyrotropin receptor (Homo sapiens) (P16473 whole entry, looked up): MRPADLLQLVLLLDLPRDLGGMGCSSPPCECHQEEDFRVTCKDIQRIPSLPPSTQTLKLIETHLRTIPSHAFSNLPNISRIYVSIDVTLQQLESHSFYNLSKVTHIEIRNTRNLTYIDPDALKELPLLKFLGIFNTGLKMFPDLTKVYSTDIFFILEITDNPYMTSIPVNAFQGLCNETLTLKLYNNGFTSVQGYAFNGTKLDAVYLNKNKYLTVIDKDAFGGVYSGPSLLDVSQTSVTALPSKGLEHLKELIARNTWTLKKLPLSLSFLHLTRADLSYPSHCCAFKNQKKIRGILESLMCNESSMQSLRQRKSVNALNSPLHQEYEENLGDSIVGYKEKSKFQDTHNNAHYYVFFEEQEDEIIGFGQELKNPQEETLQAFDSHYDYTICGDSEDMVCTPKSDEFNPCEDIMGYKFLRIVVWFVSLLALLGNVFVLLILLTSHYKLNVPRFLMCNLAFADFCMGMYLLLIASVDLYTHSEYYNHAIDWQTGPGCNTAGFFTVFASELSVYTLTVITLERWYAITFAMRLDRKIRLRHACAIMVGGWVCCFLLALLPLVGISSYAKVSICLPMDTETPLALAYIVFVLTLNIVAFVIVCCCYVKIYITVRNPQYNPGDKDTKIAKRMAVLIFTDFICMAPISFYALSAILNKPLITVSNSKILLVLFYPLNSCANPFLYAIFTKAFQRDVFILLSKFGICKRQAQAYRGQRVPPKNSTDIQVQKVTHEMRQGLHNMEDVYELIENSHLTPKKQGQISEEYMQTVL
Outline: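 TSHR-HEK293 cells were plated and held 18 h at 37C/5% CO2, then given compound plus Ro20-1724 and stimulated with TSH at 1.5 ng/mL final. After 30 min at room temperature, cAMP was detected with cAMP-d2/anti-cAMP-cryptate (1 h) by fluorescence.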

[16] = molecular target: Thyrotropin-releasing hormone receptor (Homo sapiens) (UniProt P34981); test: qHTS assay to identify small molecule agonists of the thyrotropin-releasing hormone receptor (TRHR) signaling pathway (AID 1346891; calls by dose curve; also: series mostly up to about 58 µM)
Sequence of Thyrotropin-releasing hormone receptor (Homo sapiens) (P34981 whole entry, looked up): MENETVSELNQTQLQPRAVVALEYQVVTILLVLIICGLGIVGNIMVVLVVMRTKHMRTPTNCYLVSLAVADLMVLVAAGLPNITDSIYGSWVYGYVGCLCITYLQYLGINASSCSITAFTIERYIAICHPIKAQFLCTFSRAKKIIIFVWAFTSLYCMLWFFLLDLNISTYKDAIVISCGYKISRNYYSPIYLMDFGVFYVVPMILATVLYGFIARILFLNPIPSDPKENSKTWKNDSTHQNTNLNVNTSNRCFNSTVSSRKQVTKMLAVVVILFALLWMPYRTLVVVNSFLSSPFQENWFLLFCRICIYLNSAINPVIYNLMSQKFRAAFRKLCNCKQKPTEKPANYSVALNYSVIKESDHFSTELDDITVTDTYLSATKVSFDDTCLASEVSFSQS
Outline: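 HEK293 cells expressing TRHR plated 18 h at 37 C/5% CO2, calcium dye-loaded 2 h at 37 C, then compound added (agonist mode); kinetic calcium fluorescence read 3 min at 1 s intervals; 15 concentrations in triplicate.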

[17] = molecular target: Progesterone receptor (Homo sapiens) (UniProt P06401); test: qHTS assay to identify small molecule antagonists of the progesterone receptor (PR) signaling pathway (AID 1346795; active = well fitted inhibition curve with a large enough effect in the signal ratio in the repeat runs, not every such curve was filed as active; the % refers to the signal ratio; also: potency is read from the fitted curve at half-maximal effect)
Outline: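 PR-UAS-bla HEK293T cells with beta-lactamase reporter under UAS control, in 2% charcoal-stripped FBS, treated with compounds plus 1 nM promegestone (R5020, final) for 16 hr at 37C. Read-out: FRET beta-lactamase substrate fluorescence after 2 hr at room temperature.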

[18] = molecular target: Thyrotropin-releasing hormone receptor (Homo sapiens) (UniProt P34981); test: qHTS assay to identify small molecule antagonists of the thyrotropin-releasing hormone receptor (TRHR) signaling pathway (AID 1346877; active = well fitted inhibition curve with a large enough effect in the repeat runs, not every such curve was filed as active; also: series mostly up to about 51 µM)
Outline: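 Antagonist mode: after a 5 min room-temperature compound exposure, cells were stimulated with 1 nM (final) TRH. Dye-loaded TRHR-HEK293 cells were used, and calcium-dependent fluorescence was followed for 3 min, with 15-point titrations run in triplicate.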

[19] = molecular target: Estrogen receptor beta (Homo sapiens) (UniProt Q92731); test: qHTS assay to identify small molecule agonists of the estrogen receptor beta (ER-beta) signaling pathway (AID 1259377; active = well fitted activation curve with a large enough effect in the signal ratio in the repeat runs, not every such curve was filed as active; the % refers to the signal ratio)
Sequence of Estrogen receptor beta (Homo sapiens) (Q92731 whole entry, looked up): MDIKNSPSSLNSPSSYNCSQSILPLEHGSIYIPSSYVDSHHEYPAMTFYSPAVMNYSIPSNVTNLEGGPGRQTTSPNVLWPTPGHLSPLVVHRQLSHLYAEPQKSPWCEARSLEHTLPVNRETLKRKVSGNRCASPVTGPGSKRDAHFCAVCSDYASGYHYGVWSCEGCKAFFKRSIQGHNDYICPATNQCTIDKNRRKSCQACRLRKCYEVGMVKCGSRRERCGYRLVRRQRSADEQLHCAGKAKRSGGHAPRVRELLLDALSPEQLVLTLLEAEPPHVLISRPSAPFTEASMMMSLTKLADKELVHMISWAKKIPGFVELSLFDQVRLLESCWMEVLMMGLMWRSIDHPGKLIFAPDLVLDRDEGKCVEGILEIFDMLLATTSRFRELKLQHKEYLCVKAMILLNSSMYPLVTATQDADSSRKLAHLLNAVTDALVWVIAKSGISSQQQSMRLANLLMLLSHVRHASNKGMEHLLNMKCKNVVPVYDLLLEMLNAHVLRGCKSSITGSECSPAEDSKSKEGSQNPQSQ
Outline: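 ER-beta-UAS-bla HEK293T cells in medium with 2% charcoal-stripped FBS were exposed to compounds for 16 h at 37C. Beta-lactamase reporter activity was read as fluorescence after 2 h with LiveBLAzer B/G FRET substrate at room temperature.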

[20] = molecular target: Estrogen receptor beta (Homo sapiens) (UniProt Q92731); test: qHTS assay to identify small molecule antagonists of the estrogen receptor beta (ER-beta) signaling pathway (AID 1259378; active = well fitted inhibition curve with a large enough effect in the signal ratio in the repeat runs, not every such curve was filed as active; the % refers to the signal ratio)
Outline: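 ER-beta-UAS-bla HEK293T (GripTite) cells in 2% charcoal-stripped FBS medium were preincubated 6 hr at 37C, dosed with compound, then stimulated with 1 nM E2 (final) for 16 hr; beta-lactamase reporter read by B/G FRET fluorescence after 2 hr substrate loading.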

SMILES | Potency [1] | Potency [2] | Potency [3] | Potency [4] | Potency [5] | Potency [6] | Potency [7] | Potency [8] | Potency [9] | outcome [10] | outcome [11] | Potency [12] | Potency [13] | Potency [14] | Potency [15] | Potency [16] | Potency [17] | Potency [18] | Potency [19] | Potency [20]
Cc1ccc(-c2c(Cl)nc(C#N)n2S(=O)(=O)N(C)C)cc1 | 7.69 µM (active) | 48.5 µM (active) | inactive | 27.3 µM (active) | inactive | inactive | 8.63 µM (active) | inactive | inactive | inactive | – | – | – | – | – | – | – | – | – | –
O=C(Nc1ccccc1)Nc1ccnc(Cl)c1 | 2.17 µM (active) | 61.1 µM (active) | inactive | – | – | – | – | – | inactive | inactive | inactive | inactive | – | – | – | – | – | – | – | –
O=NN1CCNCC1 | inactive | inactive | – | – | inactive | inactive | inactive | inactive | inactive | inactive | – | inactive | inactive | inactive | – | – | – | – | – | –
CNP(=O)(OC)Oc1ccc(C(C)(C)C)cc1Cl (centres undefined) | 27.3 µM (active) | inactive | – | inactive | inactive | inactive | – | inactive | inactive | inactive | – | inactive | inactive | – | inactive | inactive | – | – | – | –
II | inactive | inactive | inactive | – | inactive | inactive | – | inactive | inactive | inactive | – | inactive | – | 10.9 µM (active) | – | – | – | – | – | –
COP(=O)(OC)O/C(=C/Cl)c1cc(Cl)c(Cl)cc1Cl | 57.5 µM (active) | – | inactive | – | inactive | inactive | inactive | inactive | inactive | inactive | inactive | – | – | inactive | – | inactive | 14.5 µM (active) | – | – | –
CN(N=O)c1ccc([N+](=O)[O-])cc1 | inactive | – | – | inactive | inactive | – | inactive | inactive | inactive | inactive | – | inactive | inactive | inactive | – | – | inactive | inactive | – | –
C=CC(=O)OCCCCO | – | inactive | – | inactive | inactive | inactive | inactive | inactive | inactive | – | inactive | inactive | inactive | inactive | inactive | inactive | inactive | inactive | inactive | inactive
CN1[C@@H]2CC[C@H]1CC(OC(=O)c1cc(Cl)cc(Cl)c1)C2 (some centres undefined) | – | inactive | – | inactive | inactive | inactive | – | inactive | inactive | inactive | – | inactive | 26.6 µM (active) | – | 26.6 µM (active) | inactive | inactive | inactive | inactive | inactive
COP(=S)(Oc1cc(Cl)c(Br)cc1Cl)c1ccccc1 (centres undefined) | inactive | inactive | inactive | – | inactive | inactive | inactive | inactive | inactive | inactive | inactive | – | – | – | inactive | – | – | inactive | – | –
COc1nn(C(=O)NS(=O)(=O)c2ccccc2OC(F)(F)F)c(=O)n1C | – | inactive | – | inactive | – | inactive | inactive | inactive | inactive | inactive | inactive | – | inactive | inactive | inactive | inactive | – | inactive | inactive | inactive
CCn1cc[n+](C)c1 | inactive and 19.3 µM (active) and 38.8 µM (active) | inactive and 27.6 µM (active) | – | inactive | – | inactive | inactive | inactive | inactive | inactive | – | inactive and 15.3 µM (active) | inactive | inactive | – | – | inactive | – | – | –
[CH3][Sn]([CH3])([Cl])[Cl] | 2.43 µM (active) | inactive | – | – | – | – | inactive | inactive | inactive | inactive | – | inactive | inactive | inactive | – | inactive | inactive | inactive | – | –
Brc1ccc(Oc2ccccc2)cc1 | 31.4 µM (active) and inactive | inactive | – | – | inactive | inactive | – | inactive | inactive | inactive | inactive | inactive | – | inactive | inactive | inactive | inactive | inactive | – | –
C=CCCl | inactive | inactive | – | inactive | inactive | inactive | inactive | inactive | inactive | inactive | – | inactive | inactive | inactive | inactive | inactive | inactive | inactive | – | –
CC(Cl)Cl | – | inactive | – | inactive | inactive | inactive | inactive | inactive | inactive | inactive | – | inactive | inactive | inactive | inactive | – | inactive | inactive | inactive | inactive
BrCCCCBr | inactive | inactive | – | inactive | inactive | inactive | inactive | – | inactive | inactive | inactive | – | inactive | inactive | inactive | inactive | – | inactive | – | –
CCOS(C)(=O)=O | inactive | inactive | – | inactive | – | inactive | inactive | inactive | inactive | inactive | inactive | inactive | inactive | inactive | inactive | – | inactive | – | – | –
C=COC(C)=O | inactive | inactive | – | inactive | – | inactive | inactive | inactive | inactive | inactive | inactive | inactive | inactive | inactive | inactive | – | inactive | – | – | –
Clc1cc(Cl)c(Cl)c(Cl)c1 | inactive | inactive | – | – | inactive | inactive | inactive | inactive | inactive | inactive | inactive | inactive | inactive | inactive | inactive | – | inactive | – | – | –
